# Data taken from PubChem BioAssay.
# Activity calls are given as the source filed them. Unless noted, no stated cut-off is given here; in the data, active means inhibition above about 80%; inactive means the rest.
# Key:
# [1] = LFS_MB_P medulloblastoma growth inhibition, cell-based, chromothripsis tumors, cisplatin or BGB combos (AID 1671449); conditions: LFS_MB_P medulloblastoma cells;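 further: cells exposed for 96 hours; 0% = vehicle DMSO and 100% = killing by high DMSO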
# [2] = HDN33 neuroblastoma growth inhibition, cell-based, chromothripsis tumors, cisplatin or BGB combos (AID 1671450); conditions: HDN33 neuroblastoma cells, stronger effect = higher value;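 further: cells exposed to compound for four days; 0% = vehicle DMSO and 100% = cell killing by high DMSO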
# [3] = ICB984 medulloblastoma cell growth inhibition, synergistic combos for chromothripsis tumors, cisplatin or BGB combos (AID 1671451; call rule not given here;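 further: cells exposed for 96 hours before readout; 0% = vehicle DMSO and 100% = killing by high DMSO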); conditions: ICB984 medulloblastoma cells, drug combinations, stronger effect = higher value
# [4] = LFS_MB_1R medulloblastoma cell growth inhibition, synergistic combos for chromothripsis tumors, cisplatin or BGB combos (AID 1671452); conditions: LFS_MB_1R medulloblastoma cells, stronger effect = higher value;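 further: cells exposed for 96 hours before readout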
# [5] = HTB85 osteosarcoma cell growth inhibition, synergistic combos for chromothripsis tumors, BGB or cisplatin IC20 combos (AID 1671453); conditions: HTB85 osteosarcoma cells, drug combinations, stronger effect = higher value;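 further: cells exposed for 96 hours before readout; 0% = vehicle DMSO and 100% = high DMSO killing control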
# [6] = CRL2098 osteosarcoma cell growth inhibition, synergistic combos for chromothripsis tumors, BGB or cisplatin IC20 combos (AID 1671454); conditions: CRL2098 osteosarcoma cells, drug combinations, stronger effect = higher value;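 further: cells exposed for 96 h before readout; 0% = vehicle DMSO and 100% = killing by high DMSO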
# [7] = HD-MB03 medulloblastoma cell growth inhibition, synergistic combos for chromothripsis tumors, BGB or cisplatin IC20 combos (AID 1671455; in the data active means inhibition above about 83%;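 further: 0% = vehicle DMSO and 100% = high DMSO as cytotoxic control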); conditions: HD-MB03 medulloblastoma cells, stronger effect = higher value
# [8] = UWB1.289 ovarian carcinoma cell growth inhibition, synergistic combos for chromothripsis tumors, BGB or cisplatin combos (AID 1671456); conditions: UWB1.289 ovarian carcinoma cells, stronger effect = higher value;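 further: cells exposed to compound for four days; 0% = vehicle DMSO and 100% = killing by high DMSO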
# [9] = LFS_MB_2R medulloblastoma cell growth inhibition, synergistic combos for chromothripsis tumors, cisplatin combos (AID 1671457); conditions: LFS_MB_2R medulloblastoma cells, stronger effect = higher value;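 further: cells exposed to compound for four days before readout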
# [10] = MDA-MB-436 breast carcinoma cell growth inhibition, synergistic combos for chromothripsis tumors, BGB or cisplatin combos (AID 1671458; call rule not given here;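 further: cells exposed for 96 hours; 0% = vehicle DMSO and 100% = killing by high DMSO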); conditions: MDA-MB-436 breast carcinoma growth inhibition, drug combinations, stronger effect = higher value
# [11] = UWB1.289_BRCA1 ovarian cancer growth, cell-based, BGB or cisplatin combinations (AID 1671459); conditions: UWB1.289 BRCA1 ovarian carcinoma, drug combinations, stronger effect = higher value
# [12] = human astrocyte viability loss, single and combined drugs, cytotoxicity control for chromothriptic childhood tumor combination screen, cell-based, BGB or cisplatin IC20 combos (AID 1671460); conditions: Human astrocytes, drug combinations, stronger effect = higher value;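 further: cells exposed to compounds for 96 hours before viability readout; 0% = vehicle and 100% = killing control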
# [13] = growth inhibition of BT084 medulloblastoma cells, cell-based, ICGC_MB145, cisplatin and BGB IC40 combos (AID 1671461); conditions: drug combinations, stronger effect = higher value;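 further: cells exposed to drugs for 96 hours; 0% = vehicle DMSO and 100% = high DMSO full killing control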
# [14] = growth inhibition of RCMB18 medulloblastoma cells, cell-based, cisplatin and BGB IC40 combos (AID 1671462); conditions: stronger effect = higher value;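 further: cells exposed to compound for four days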
# [15] = growth inhibition of CRL1545 osteosarcoma cells, cell-based, cisplatin and BGB IC20 combos (AID 1671464); conditions: stronger effect = higher value;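 further: cells exposed to compound for 96 hours before readout; 0% = vehicle DMSO and 100% = high DMSO killing control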
# [16] = at 0.5 µM, stronger effect = higher value
# [17] = measured here: combination with BGB IC20, at 0.005 µM
# [18] = measured here: combination with BGB IC40, at 0.005 µM
# [19] = measured here: combination with BGB IC40, at 0.05 µM
# [20] = measured here: combination with cisplatin, at 0.5 µM, stronger effect = higher value
# [21] = measured here: combination with cisplatin, at 5 µM, stronger effect = higher value
# [22] = measured here: with BGB IC20 combination, at 0.5 µM
# [23] = measured here: with cisplatin IC20 combination, at 0.5 µM
# [24] = measured here: 5 uM single agent, at 5 µM
# [25] = measured here: combination with cisplatin, at 0.5 µM
# [26] = measured here: combination with cisplatin, at 5 µM
# [27] = measured here: with BGB IC20, at 0.5 µM
# [28] = measured here: with BGB IC20, at 5 µM
# [29] = measured here: with cisplatin IC20, at 0.5 µM
# [30] = measured here: with cisplatin IC20, at 5 µM
# [31] = measured here: combination with BGB at IC20, at 0.5 µM
# [32] = measured here: combination with cisplatin at IC20, at 0.5 µM
# [33] = measured here: combo with BGB at IC20, at 0.5 µM
# [34] = measured here: combo with cisplatin at IC20, at 0.5 µM
# [35] = measured here: inhibition with BGB combination, at 0.05 µM
# [36] = measured here: inhibition with cisplatin combination, at 0.05 µM
# [37] = measured here: BGB combination, at 0.5 µM
# [38] = measured here: BGB combination, at 5 µM
# [39] = measured here: cisplatin combination, at 0.5 µM
# [40] = measured here: cisplatin combination, at 5 µM
# [41] = BGB combination, concentration series, at 5 µM
# [42] = cisplatin combination, concentration series, at 5 µM
# [43] = measured here: combo with BGB IC20, at 0.5 µM
# [44] = measured here: combo with cisplatin IC20, at 0.5 µM
# [45] = cisplatin combination, at 0.5 µM
# [46] = measured here: BGB IC40 combination 0.05 uM, at 0.05 µM
# [47] = measured here: BGB IC40 combination, at 0.05 µM
smiles,measurement,setting,value
NC(=O)c1cccc2[nH]c(-c3ccc(C4CCCN4)cc3F)nc12 (stereo unspecified),inhibition,[1]; [16],19.3% (inactive)
same,inhibition,[1]; [17],7.36%
same,inhibition,[1]; [18],-24.3%
same,inhibition,[1]; [19],1.68%
same,inhibition,[1]; [20],52.8%
same,inhibition,[1]; [21],58.1%
same,inhibition,"[2]; BGB combo, at 5 µM",54.3%
same,inhibition,[2]; at 0.5 µM,15.5% (inactive)
same,inhibition,"[2]; cisplatin combo, at 5 µM",60.1%
same,inhibition,[2]; [22],22.6%
same,inhibition,[2]; [23],10.8%
same,inhibition,"[2]; single agent, at 5 µM",54.9%
same,inhibition,"[3]; BGB IC20 combo, at 0.005 µM",3.69%
same,inhibition,"[3]; BGB IC40 combo, at 0.005 µM",-38.8%
same,inhibition,"[3]; BGB IC40 combo, at 0.05 µM",41.6%
same,inhibition,[3]; at 0.5 µM,-20.7% (inactive)
same,inhibition,"[3]; cisplatin combo, at 0.05 µM",39.3%
same,inhibition,"[3]; cisplatin combo, at 0.5 µM",-35.8%
same,inhibition,"[3]; cisplatin combo, at 5 µM",-28.7%
same,inhibition,[3]; [24],-6.58%
same,inhibition,[4]; at 0.5 µM,-15.8% (inactive)
same,inhibition,[4]; [19],-15.1%
same,inhibition,[4]; [25],-24.3%
same,inhibition,[4]; [26],48.8%
same,inhibition,[5]; at 0.5 µM,6.65% (inactive)
same,inhibition,[5]; [27],0.81%
same,inhibition,[5]; [28],37.8%
same,inhibition,[5]; [29],2.33%
same,inhibition,[5]; [30],51.1%
same,inhibition,"[5]; single agent, at 5 µM",52.6%
same,inhibition,[6]; at 0.5 µM,-18.9% (inactive)
same,inhibition,[6]; [31],-1.16%
same,inhibition,[6]; [32],-8.89%
same,inhibition,[7]; at 0.5 µM,7.06% (inactive)
same,inhibition,[7]; [33],1.45%
same,inhibition,[7]; [34],11.4%
same,inhibition,[8]; at 0.5 µM,9.31% (inactive)
same,inhibition,[8]; [35],-4.89%
same,inhibition,[8]; [36],-21.6%
same,inhibition,[9]; at 0.5 µM,-11.1% (inactive)
same,inhibition,[9]; [25],-12.4%
same,inhibition,[9]; [26],48.1%
same,inhibition,[10]; at 0.5 µM,12.2% (inactive)
same,inhibition,[10]; [37],-1.6%
same,inhibition,[10]; [38],34.2%
same,inhibition,[10]; [39],12.5%
same,inhibition,[10]; [40],56.6%
same,inhibition,[11]; [41],55.7%
same,inhibition,[11]; at 0.5 µM,12.5% (inactive)
same,inhibition,[11]; [42],69.9%
same,inhibition,[12]; at 0.5 µM,18.3% (inactive)
same,inhibition,[12]; [43],32.5%
same,inhibition,[12]; [44],12%
same,inhibition,[13]; at 0.5 µM,-17.4% (inactive)
same,inhibition,[13]; [45],-7.13%
same,inhibition,"[13]; cisplatin combination, at 5 µM",41.8%
same,inhibition,[13]; [46],14.7%
same,inhibition,"[13]; single agent, at 5 µM",45%
same,inhibition,[14]; at 0.5 µM,-17.5% (inactive)
same,inhibition,"[14]; cisplatin combo, at 5 µM",55.7%
same,inhibition,[14]; [47],-5.7%
same,inhibition,[14]; [25],-29.9%
same,inhibition,"[14]; single agent, at 5 µM",39.2%
same,inhibition,[15]; at 0.5 µM,-0.89% (inactive)
same,inhibition,[15]; [22],-14.3%
same,inhibition,[15]; [23],5.82%
same,inhibition,"[15]; single agent, at 0.05 µM",27.4%
same,inhibition,"[15]; single agent, at 5 µM",63.4%
O=C1C(=Cc2cccnc2)C(=O)c2ccccc21,inhibition,[1]; [16],-18.2% (inactive)
same,inhibition,[1]; [17],-17.1%
same,inhibition,[1]; [18],67.5%
same,inhibition,[1]; [19],-27.5%
same,inhibition,[1]; [20],-45.6%
same,inhibition,[1]; [21],-16.1%
same,inhibition,"[2]; BGB combo, at 5 µM",-24.2%
same,inhibition,[2]; at 0.5 µM,-0.8% (inactive)
same,inhibition,"[2]; cisplatin combo, at 5 µM",-15.7%
same,inhibition,[2]; [22],-14.2%
same,inhibition,[2]; [23],14.1%
same,inhibition,"[2]; single agent, at 5 µM",-16.1%
same,inhibition,"[3]; BGB IC20 combo, at 0.005 µM",0.337%
same,inhibition,"[3]; BGB IC40 combo, at 0.005 µM",-13.1%
same,inhibition,"[3]; BGB IC40 combo, at 0.05 µM",-4.84%
same,inhibition,[3]; at 0.5 µM,-25.7% (inactive)
same,inhibition,"[3]; cisplatin combo, at 0.05 µM",-10.2%
same,inhibition,"[3]; cisplatin combo, at 0.5 µM",-37.3%
same,inhibition,"[3]; cisplatin combo, at 5 µM",-28.8%
same,inhibition,[3]; [24],-20.5%
same,inhibition,[4]; at 0.5 µM,-8.72% (inactive)
same,inhibition,[4]; [19],-20.3%
same,inhibition,[4]; [25],-8.61%
same,inhibition,[4]; [26],-32.8%
same,inhibition,[5]; at 0.5 µM,-5.81% (inactive)
same,inhibition,[5]; [27],0.006%
same,inhibition,[5]; [28],-4.06%
same,inhibition,[5]; [29],-17.7%
same,inhibition,[5]; [30],0.224%
same,inhibition,"[5]; single agent, at 5 µM",6.13%
same,inhibition,[6]; at 0.5 µM,-26.6% (inactive)
same,inhibition,[6]; [31],-25.9%
same,inhibition,[6]; [32],-22.2%
same,inhibition,[7]; at 0.5 µM,-8.47% (inactive)
same,inhibition,[7]; [33],-12%
same,inhibition,[7]; [34],-5.96%
same,inhibition,[8]; at 0.5 µM,0.75% (inactive)
same,inhibition,[8]; [35],2.81%
same,inhibition,[8]; [36],-5.97%
same,inhibition,[9]; at 0.5 µM,-15.3% (inactive)
same,inhibition,[9]; [25],-19.2%
same,inhibition,[9]; [26],-18.7%
same,inhibition,[10]; at 0.5 µM,-13.9% (inactive)
same,inhibition,[10]; [37],-13.8%
same,inhibition,[10]; [38],-19.4%
same,inhibition,[10]; [39],-27.6%
same,inhibition,[10]; [40],-23.4%
same,inhibition,[11]; [41],-3.65%
same,inhibition,[11]; at 0.5 µM,-0.75% (inactive)
same,inhibition,[11]; [42],4.94%
same,inhibition,[12]; at 0.5 µM,5.07% (inactive)
same,inhibition,[12]; [43],-3.05%
same,inhibition,[12]; [44],0.407%
same,inhibition,[13]; at 0.5 µM,-7.01% (inactive)
same,inhibition,[13]; [45],-1.5%
same,inhibition,"[13]; cisplatin combination, at 5 µM",-101%
same,inhibition,[13]; [46],-30.3%
same,inhibition,"[13]; single agent, at 5 µM",9.68%
same,inhibition,[14]; at 0.5 µM,-13.1% (inactive)
same,inhibition,"[14]; cisplatin combo, at 5 µM",4.14%
same,inhibition,[14]; [47],-19.1%
same,inhibition,[14]; [25],-37%
same,inhibition,"[14]; single agent, at 5 µM",-5.07%
same,inhibition,[15]; at 0.5 µM,3.87% (inactive)
same,inhibition,[15]; [22],-10.3%
same,inhibition,[15]; [23],9.52%
same,inhibition,"[15]; single agent, at 0.05 µM",-45.6%
same,inhibition,"[15]; single agent, at 5 µM",-28.3%
